High-throughput results: PubChem BioAssay, National Center for Advancing Translational Sciences (NCATS)
Sampled rows, rich in hits. Any-hit rate of the full collection: about 18%.
TDP1 cell noCPT – qHTS for Inhibitors of human tyrosyl-DNA phosphodiesterase 1 (TDP1): qHTS in cells in absence of CPT. Potency, µM (doses to about 46.2 µM), inactives show at the top dose activity change, negative = growth inhibition, usual class: inhibitors. DT40 Tdp1-/- hTDP1 cells, no CPT, ATP luminescence, 48 h. 420,000 compounds, 15% hits; note: potency is the fitted concentration of half-maximal effect; nearly all actives have a fitted effect of over 55% in size
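Chicken DT40 Tdp1-/- cells complemented with human TDP1, screened without camptothecin (DMSO vehicle only), 400 cells/well. Compounds pin-transferred, cells incubated at 37 °C for at least 48 hr. Growth read as ATP-dependent luminescence (CellTiter-Glo, 30 min at RT).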
Six1-Eya2 blk – inhibitors of human Six1/Eya2 interaction; AID 651725; activity change, % (no concentration beside the values); 360,000 compounds, 0.56% hits; AlphaScreen GST-Six1/His-Eya2 binding, biochemical; active compounds read low; Q15475+O00167; in the data active = activity change below about -65%; inconclusive = mostly about -30% to -63%
Target sequence (O00167 whole entry, looked up): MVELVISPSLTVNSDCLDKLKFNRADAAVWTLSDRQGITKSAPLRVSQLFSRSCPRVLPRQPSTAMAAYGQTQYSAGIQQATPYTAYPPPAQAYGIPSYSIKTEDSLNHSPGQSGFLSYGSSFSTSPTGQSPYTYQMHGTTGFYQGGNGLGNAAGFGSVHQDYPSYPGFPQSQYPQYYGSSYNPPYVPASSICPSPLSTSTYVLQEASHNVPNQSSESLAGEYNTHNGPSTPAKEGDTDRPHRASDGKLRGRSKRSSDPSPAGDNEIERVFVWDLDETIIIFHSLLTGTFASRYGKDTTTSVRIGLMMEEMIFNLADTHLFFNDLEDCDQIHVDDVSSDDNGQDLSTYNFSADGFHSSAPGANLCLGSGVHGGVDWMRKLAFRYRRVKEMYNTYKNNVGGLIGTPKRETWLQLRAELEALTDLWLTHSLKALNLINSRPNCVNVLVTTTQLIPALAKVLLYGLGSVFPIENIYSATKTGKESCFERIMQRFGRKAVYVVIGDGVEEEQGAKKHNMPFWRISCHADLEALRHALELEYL
Target sequence (Q15475 whole entry, looked up): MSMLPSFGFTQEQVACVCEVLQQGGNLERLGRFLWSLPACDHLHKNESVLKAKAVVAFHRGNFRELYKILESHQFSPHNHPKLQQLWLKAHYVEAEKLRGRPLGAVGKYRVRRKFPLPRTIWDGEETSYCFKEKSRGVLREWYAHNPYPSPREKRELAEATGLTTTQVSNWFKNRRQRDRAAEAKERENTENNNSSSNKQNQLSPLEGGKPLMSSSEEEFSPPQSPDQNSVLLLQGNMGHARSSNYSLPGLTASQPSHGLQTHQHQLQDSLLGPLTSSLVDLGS
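Six1/Eya2 binding was read as AlphaScreen signal after compounds were pinned into GST-Six1 plus His-tagged Eya2 (5X stock 250/500 nM) in pH 8.0 Tris/NaCl/TCEP buffer, beads added, then incubated 1 h, 37 C, dark.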
IL-1B inflam inh – blocks inflammasome-driven IL-1 beta release; activity change, % at 57.5 µM; THP-1 LPS/ATP IL-1B secretion, AlphaLISA, 16 h; active compounds read low; 360,000 compounds, 4.7% hits; in the data active = activity change below about -50%; inconclusive = mostly about -30% to -49%
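Secreted IL-1B measured by AlphaLISA bead assay after 16 h compound exposure of THP-1 cells; compounds (final up to 57.5 uM) added 1 h before LPS (250 ng/mL) and ATP (1.25 mM) stimulation; lower signal means less secretion.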
TDP1 inh – inhibitors of human tyrosyl-DNA phosphodiesterase TDP1; Q9NUW8; recombinant TDP1, AlphaScreen DNA substrate cleavage; Potency, µM (top dose mostly 130 µM), without a hit: top-dose activity change, negative = inhibition, most hits filed as inhibitors; 350,000 compounds, 0.28% hits; note: potency is the fitted concentration of half-maximal effect; nearly all actives have a fitted effect of over 40% in size
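Signal: AlphaScreen proximity between streptavidin donor and anti-FITC acceptor beads on intact substrate. Reaction: Tdp1 1 nM, substrate 15 nM final, 5 min RT after 15 min compound preincubation.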
TDP1 cell CPT – DT40-hTDP1 cell growth loss with CPT; Potency, µM (titrated, usually from 46.2 µM), for the others: at the highest dose activity change, negative = growth inhibition, hits mostly inhibitors; chicken DT40 Tdp1-/-;hTDP1 cells + 20 nM CPT, ATP luminescence, 48 h; 420,000 compounds, 12% hits; AID 686979; note: potency is the fitted concentration of half-maximal effect; nearly all actives have a fitted effect of over 55% in size
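Cell growth measured by CellTiter-Glo luminescence after a minimum 48 h, 37 C compound exposure with 20 nM CPT in Tdp1-knockout DT40 cells stably expressing hTDP1, seeded 400/well; qHTS titration format.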
CtBP-E1A inh – blocks the CtBP interaction with E1A; AlphaScreen GST-E1A/His-CtBP binding, 1536-well; active compounds read low; activity change, % (test concentration not listed); 340,000 compounds, 0.49% hits; in the data active = activity change below about -65%; inconclusive = mostly about -30% to -63%
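Homogeneous bead-based format: GST-tagged E1A captured on glutathione donor beads, His-tagged CtBP on nickel acceptor beads; compounds precede bead addition by 2 h at 37 °C.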
* marks the source's active call; other numbers are inactive results. Unless noted, calls come from the whole dose curve; as a rule, active = well fitted curve in the direction sought with a large enough effect; inconclusive = small, poorly fitted or top-dose-only effect, or another doubt; inactive = no such curve, though single readings can be large; an effect the other way counts as inactive or inconclusive. % is set by controls: 0 for no effect and ±100 for the full control effect.

Results for Oc1ccc(C[C@@H](CN2CCC[C@@H]2CN2C(=S)NC[C@@H]2Cc2ccccc2)N2C[C@H](Cc3ccccc3)N(CCc3ccccc3)C2=S)cc1 ?
TDP1 cell noCPT: 18µM*; Six1-Eya2 blk: -7; IL-1B inflam inh: -17; TDP1 cell CPT: 16µM*; CtBP-E1A inh: -10

What do the screens show for `CCOc1ccc(-c2nc(CCl)cs2)cc1`?
TDP1 cell noCPT: inconclusive; Six1-Eya2 blk: 9; IL-1B inflam inh: -2; TDP1 inh: -5%; TDP1 cell CPT: 10µM*; CtBP-E1A inh: -7

How did CCCCOC(=O)c1ccc(NC(=S)NC(=O)c2c(Cl)cnn2C)cc1 do in these assays?
TDP1 cell noCPT: 16µM*; Six1-Eya2 blk: 2; IL-1B inflam inh: 1; TDP1 inh: 4%; TDP1 cell CPT: 23µM*; CtBP-E1A inh: 0

What do the screens show for `COc1ccc(C2CC(c3c(-c4ccccc4)c4cc(Cl)ccc4[nH]c3=O)=NN2C(=O)CCC(=O)O)cc1` (stereo not drawn)?
TDP1 cell noCPT: 1%; Six1-Eya2 blk: -1; IL-1B inflam inh: -5; TDP1 inh: 9%; TDP1 cell CPT: 1%; CtBP-E1A inh: -4

What do the screens show for `CCCN1C(=O)CN(C2CCCCCC2)C(=O)C1c1ccc(C)cc1` (stereo not drawn)?
TDP1 cell noCPT: inconclusive; Six1-Eya2 blk: 3; IL-1B inflam inh: 13; TDP1 inh: -2%; TDP1 cell CPT: inconclusive; CtBP-E1A inh: 15

Results for COc1ccc(-c2cn(CCc3c[nH]c4ccccc34)nn2)cc1 ?
TDP1 cell noCPT: 10µM*; Six1-Eya2 blk: 9; IL-1B inflam inh: -18; TDP1 cell CPT: 11µM*; CtBP-E1A inh: 20

How did CCOC(=O)N1CC(C)N(/[N+]([O-])=N/Oc2ccc([N+](=O)[O-])cc2[N+](=O)[O-])CC1C (stereo not drawn) do in these assays?
TDP1 inh: 11%

What do the screens show for `CC(C)c1ccc(/C=C2\SC(N3CCCC3)=NC2=O)cc1`?
TDP1 cell noCPT: 23µM*; Six1-Eya2 blk: -5; IL-1B inflam inh: inconclusive; TDP1 inh: 8%; TDP1 cell CPT: inconclusive; CtBP-E1A inh: -12

How did CCNC(=O)N1CCC(n2nccc2NC(=O)CCOc2ccccc2)CC1 do in these assays?
TDP1 cell noCPT: 8%; Six1-Eya2 blk: 3; IL-1B inflam inh: 9; TDP1 inh: 6%; TDP1 cell CPT: 3%; CtBP-E1A inh: 3

How did Cc1ccccc1C(=O)Nc1ccc2nc(SCC(=O)N3CCc4ccccc43)sc2c1 do in these assays?
TDP1 cell noCPT: 3.7µM*; TDP1 inh: -4%; TDP1 cell CPT: 5.2µM*

Results for Cc1cc(/C=N/NC(=O)c2ccc(O)cc2)c(C)n1CC(C)C ?
TDP1 cell noCPT: -22%; Six1-Eya2 blk: -22; IL-1B inflam inh: -53*; TDP1 inh: 3%; TDP1 cell CPT: inconclusive; CtBP-E1A inh: -5

What do the screens show for `Cc1ccc(N/N=C/c2cccnc2)cc1`?
TDP1 cell noCPT: -7%; Six1-Eya2 blk: 4; IL-1B inflam inh: -23; TDP1 inh: -2%; TDP1 cell CPT: -11%; CtBP-E1A inh: 24

What do the screens show for `O=C(CSc1nc2ncc(Cl)cc2[nH]1)NC1CCS(=O)(=O)C1` (stereo not drawn)?
TDP1 cell noCPT: -8%; Six1-Eya2 blk: 1; IL-1B inflam inh: -18; TDP1 inh: 3%; TDP1 cell CPT: 0%; CtBP-E1A inh: -12

What do the screens show for `O=C(CCc1ccc(S(=O)(=O)N2CCOCC2)cc1)N/N=C/c1ccc(O)c(O)c1O`?
TDP1 cell noCPT: inconclusive; Six1-Eya2 blk: -68*; IL-1B inflam inh: 0; TDP1 inh: -8%; TDP1 cell CPT: inconclusive; CtBP-E1A inh: -73*

How did Cc1ccc(S(=O)(=O)N(C)C)cc1NC(=O)c1ccc2ccccc2n1 do in these assays?
TDP1 cell noCPT: inconclusive; Six1-Eya2 blk: -7; IL-1B inflam inh: 19; TDP1 inh: 3%; TDP1 cell CPT: 21µM*; CtBP-E1A inh: -6

What do the screens show for `Cc1ccc(OCc2nc3ccccc3n2C(C)C(=O)Nc2c(C)cccc2C)cc1` (stereo not drawn)?
TDP1 cell noCPT: 18µM*; Six1-Eya2 blk: -10; IL-1B inflam inh: -21; TDP1 cell CPT: inconclusive; CtBP-E1A inh: -2

Results for Cc1cccc(C(=O)N2CCC(=O)N(C(COCc3cccc(Cl)c3)Cc3ccccc3)CC2)c1 (stereo not drawn) ?
TDP1 cell noCPT: 16µM*; Six1-Eya2 blk: -5; IL-1B inflam inh: -29; TDP1 inh: 1%; TDP1 cell CPT: inconclusive; CtBP-E1A inh: -3

Results for Cc1ccc(CCNC(=O)c2ccc3[nH]c(C)c(C)c3c2)cc1 ?
TDP1 cell noCPT: -22%; TDP1 inh: 11%; TDP1 cell CPT: inconclusive

How did COc1ccc(NC(=O)CSc2nc3ccccc3n2CC(=O)N2CCCC(C)C2)cc1 (stereo not drawn) do in these assays?
TDP1 cell noCPT: 21µM*; TDP1 inh: -1%; TDP1 cell CPT: inconclusive

How did COc1ccccc1-c1nn(CCC(=O)Nc2ccc(C)cc2)c2nc(C)cc(C)c12 do in these assays?
TDP1 cell noCPT: 13µM*; TDP1 inh: 8%; TDP1 cell CPT: inconclusive

How did Cc1cc(C)c(NC(=O)/C(=C/c2ccco2)c2ccccc2)c(C)c1 do in these assays?
TDP1 cell noCPT: inconclusive; Six1-Eya2 blk: -6; IL-1B inflam inh: 21; TDP1 inh: 3%; TDP1 cell CPT: inconclusive; CtBP-E1A inh: -7

How did CCn1c2ccccc2c2nnc(SCc3ccccc3)nc21 do in these assays?
TDP1 cell noCPT: inconclusive; Six1-Eya2 blk: 5; IL-1B inflam inh: 24; TDP1 inh: -5%; TDP1 cell CPT: inconclusive; CtBP-E1A inh: 5

How did CCOC(=O)C1=C(CSc2nc3c(cc2C#N)CN(C)CC3)OC(N)=C(C#N)C1c1ccc(F)cc1 (stereo not drawn) do in these assays?
TDP1 cell noCPT: inconclusive; Six1-Eya2 blk: -26; IL-1B inflam inh: -2; TDP1 inh: -5%; TDP1 cell CPT: inconclusive; CtBP-E1A inh: -1

What do the screens show for `O=C(Oc1cccc(OC(=O)N2CCCCC2)c1)N1CCCCC1`?
TDP1 cell noCPT: inconclusive; Six1-Eya2 blk: -1; IL-1B inflam inh: 19; TDP1 inh: 6%; TDP1 cell CPT: inconclusive; CtBP-E1A inh: -2

What do the screens show for `O=C(Cc1ccc(-n2c(=O)c3sccc3n(CC(=O)Nc3ccccc3)c2=O)cc1)NCc1ccco1`?
TDP1 cell noCPT: 3%; Six1-Eya2 blk: 5; IL-1B inflam inh: 102; TDP1 inh: -4%; TDP1 cell CPT: -3%; CtBP-E1A inh: -7

What do the screens show for `Cc1n[nH]c(=O)nc1N1CCN(c2ccccc2)CC1`?
TDP1 cell noCPT: 1%; Six1-Eya2 blk: 13; IL-1B inflam inh: -16; TDP1 inh: 2%; TDP1 cell CPT: 1%; CtBP-E1A inh: -7
